Here are results for ten compounds from PubChem BioAssay AID1508608 (The Scripps Research Institute Molecular Screening Center, 2020).

The campaign covered roughly 2,300 compounds. About 20 (0.9%) were called active. This is one part of a sample in which actives are shown more often than they occur.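 Rule for the calls: active = mean activation across replicates above 26.72%, the hit cutoff set for this confirmation screen; inactive = the rest.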

The target of the assay is G-protein coupled receptor 151 (Homo sapiens) (UniProt Q8TDV0). Kind of assay: GPR151 agonism via beta-arrestin recruitment – cell-based, PathHunter beta-arrestin, luminescence, set 2, confirmation (AID 1508608).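 Note: 0% = plate median of compound wells and 100% = EA reagent high control.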 The settings on record: GPR151 PathHunter beta-arrestin cells, 90 min, at 11.2 µM, hits give high values; 100% = signal from added EA reagent unless noted. (Recruitment of arrestin is a read-out of receptor activation apart from second messengers.)
Chain of G-protein coupled receptor 151 (Homo sapiens) (Q8TDV0 whole entry, looked up): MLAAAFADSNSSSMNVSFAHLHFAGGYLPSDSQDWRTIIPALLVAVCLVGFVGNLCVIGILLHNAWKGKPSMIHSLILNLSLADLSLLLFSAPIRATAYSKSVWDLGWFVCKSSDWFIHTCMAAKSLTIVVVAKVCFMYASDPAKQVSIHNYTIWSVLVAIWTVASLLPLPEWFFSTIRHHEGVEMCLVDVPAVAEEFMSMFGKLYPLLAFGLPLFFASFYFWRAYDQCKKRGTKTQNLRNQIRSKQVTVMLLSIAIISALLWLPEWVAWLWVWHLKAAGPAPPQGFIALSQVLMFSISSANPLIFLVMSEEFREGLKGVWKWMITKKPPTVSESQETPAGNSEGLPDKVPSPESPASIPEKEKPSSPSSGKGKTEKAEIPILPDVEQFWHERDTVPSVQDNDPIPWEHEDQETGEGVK
Consider `O=C(Nc1ccc(Cl)cc1C(=O)c1ccccc1)c1cc([N+](=O)[O-])ccc1Cl`, for which the activation is -4.58% (inactive).

Turning to `CCn1c(/C=C/C=C2\N(C)c3ccccc3C2(C)C)[n+](Cc2ccccc2)c2ccccc21`, the activation was 35.2% (active).

As for `CCOC(=O)c1nc2ccccc2c(=O)n1-c1ccc(C)cc1Br`, the activation is -0.06% (inactive).

For `C[C@H]1CC[C@@H]2[C@@H](C)[C@H]3[C@H](CC4[C@@H]5CC=C6CC(O[C@@H]7O[C@H](CO)C(O[C@@H]8O[C@@H](C)[C@H](O)[C@@H](O)[C@H]8O)[C@H](O)[C@H]7O[C@@H]7O[C@@H](C)[C@H](O)[C@@H](O)[C@H]7O)CC[C@]6(C)[C@H]5CC[C@@]43C)N2C1` (stereo not given in full), the activation was 81.8% (active).

For the compound `CCCCn1c(C)c(C(=O)OCC)c2cc(OC(=O)CCC)c3ccccc3c21`, the activation is 1.16% (inactive).

On to `COCCOC(=O)C1=C(C)OC(N)=C(C#N)C12C(=O)N(CC(=O)OC)c1ccccc12` (stereo not given), for which the activation is -4.79% (inactive).

On to `C[C@@H]1O[C@@H](O[C@H]2C[C@@H](O)[C@]3(CO)[C@H]4[C@H](O)C[C@]5(C)[C@@H](C6=CC(=O)OC6)CC[C@]5(O)[C@@H]4CC[C@]3(O)C2)[C@H](O)[C@H](O)[C@H]1O`, for which the activation was 13.4% [setting not given] (inactive).

As for `CC[n+]1c(/C=C/C=C2\N(C)c3ccccc3C2(C)C)n(-c2ccccc2)c2ccc(C)cc21`, the activation is 19.5% (inactive).

On to `CCCCOc1ccc(C(=O)Nc2ccc(Cl)cc2C(=O)c2ccccc2)cc1`, for which the activation was -0.96% (inactive).

As to `CC[n+]1c(/C=C/C=C2\N(C)c3ccccc3C2(C)C)n(-c2ccccc2)c2cc(Cl)ccc21`, the activation is 13.7% (inactive).
